Results as given in the OligoGym collection.

These sequences were tested against LIG4 (assay: pooled miR-30 sensor sort-seq; sequence = guide strand). Details: shRNA.
Further: reference of the scale not given here.

Sequence | sensor-assay potency score (higher = more potent)
TTCCTTTCTGTAAACATCTTGG | -0.486
TTGCTGACTAACACCAAGCTTT | -0.307
TAGTCCACTGACATACTCTGGT | 0.198
TAACACAAAACTCTACATCTTC | 0.104
TTTATATACATCTCCATCTTTG | -1.01
TAAAAGGTCGTTTACTTGCTGT | -0.0412
TAGTTTGCTGACTAACACCAAG | -1.17
TTTCTGTAAACATCTTGGCTTC | -0.577
TTCTTCAGGAGTCTGCTCGTTA | 0.109
TAGCTTTTTATTATTAACCATC | -1.43
TTTTAGATCATTAAGTCTCATA | -0.76
TTTATTGTTACATTTGGCCTTA | 0.231

The sequences below were run against LILRA4 in the same assay as above. Details: shRNA.

Sequence | sensor-assay potency score (higher = more potent)
TTGATCTCAGACGCAACGGGGG | -1.08
TTTGGGTAGGTTTTCTGCCTGC | -0.143
TCCTCAATCAGAGTGAACCTGC | -0.933
TAATGGAGGAAGCATCTTCTAC | -1.03
AATCTGACTTCTTTTGTGCTGG | 0.00913
TAGGTTTTCTGCCTGCACCCGG | -0.532
TTCTCTCCTGAGGTCACCGTGG | -1.07
TTGTGTGCGCCGTAGCATCTGT | -0.739
TCCTTGTACAGAGTGTATCTGA | -0.799
TTTTCATAGCCGTAGCATCTGA | -1.2
TAGCCGTAGCATCTGAATGTAC | -0.777
TAGCATCTGAATGTACCCCTGT | 0.139

The sequences below were run against LILRB3 in the same assay as above. Details: shRNA.

Sequence | sensor-assay potency score (higher = more potent)
TGACTGTCCAGCTCCACCCTGT | -0.563
TTTATGCAGTCGGTACTCCTGG | -0.617
TTGTTGAGAAGTCTGTTGCTTT | -0.0209
TATGCAGTCGGTACTCCTGGGC | -0.223
TATTAGTCATCTTTGAGTCAGG | -0.452
TTGTGTGCACCGTAGCACCTGT | -0.532
TTGATTGTTGAGAAGTCTGTTG | -0.405
TTATGCAGTCGGTACTCCTGGG | -0.343
TTCCGTCTAAGGGTCAAGCTGT | -0.222
TGCTGTGACGCTGACGTCGGAG | -0.552
TTAGTCATCTTTGAGTCAGGTG | -0.0536
TTTCTCTGGTCAGATGTCCTGT | -0.223

These sequences were tested against LIMK2 in the same assay as above. Details: shRNA.

Sequence | sensor-assay potency score (higher = more potent)
TCGTTGACAGTCCTGTACCATA | -1.6
TTCACTTGCACAGTGGTGGCGT | 0.835
ATCTGCTGTGAATAGCTGCTGG | -0.683
TACTTGATGGTGACCTTCCCTT | -0.173
